In PubChem BioAssay AID1159580 (chemical genetic matrix, 2015):
About 2,000 (36%) of roughly 5,500 compounds were called active. About 18% were inconclusive and are not listed. Cut-off read from the data, not from the text of the source: active = normalized growth mostly below about 0.91 (no sharp cut-off); inconclusive = no clear call, values can overlap the other calls; inactive = mostly above about 0.92. The list shows a part of the results.

Test: chemical genetic growth profiling, strain panel (AID 1159580);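 note: tested at 20 µM; growth read once vehicle control cultures reached saturation at 30 °C; 1 = growth at the plate median or of vehicle wells; lower values mean less growth of the strain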
Settings: S. cerevisiae deletion strains, growth OD

Measured: normalized growth

CNC(=O)Oc1cccc2c1OC(C)(C)O2
inactive: locus YAL013W, strain DEP1, active compounds read low 1.01 | locus YAL021C, strain ccr4, active compounds read low 0.991 | locus YAL026C, strain drs2, active compounds read low 1 | locus YAL030W, strain snc1, active compounds read low 1.01 | locus YBL061C, strain skt5, active compounds read low 1 | locus YBR009C, strain hhf1, active compounds read low 1 | locus YBR021W, strain FUR4, active compounds read low 1.03 | locus YBR023C, strain chs3, active compounds read low 1 | locus YBR171W, strain sec66, active compounds read low 1.01 | locus YBR229C, strain ROT2, active compounds read low 1.02 | locus YBR231C, strain swc5, active compounds read low 1 | locus YBR279W, strain paf1, active compounds read low 0.994 | locus YCL011C, strain gbp2, active compounds read low 1 | locus YCL016C, strain dcc1, active compounds read low 1 | locus YCL029C, strain bik1, active compounds read low 0.999 | locus YCL061C, strain MRC1, active compounds read low 0.998 | locus YCL069W, strain vba3, active compounds read low 0.998 | locus YCR088W, strain abp1, active compounds read low 1 | locus YDL005C, strain med2, active compounds read low 0.996 | locus YDL035C, strain GPR1, active compounds read low 1.02 | locus YDL040C, strain nat1, active compounds read low 1 | locus YDL074C, strain BRE1, active compounds read low 1.07 | locus YDL101C, strain DUN1, active compounds read low 1.03 | locus YDL134C, strain PPH21, active compounds read low 1.02 | locus YDL185W, strain tfp1, active compounds read low 0.995 | locus YDL192W, strain arf1, active compounds read low 0.993 | locus YDR001C, strain nth1, active compounds read low 1 | locus YDR069C, strain doa4, active compounds read low 1 | locus YDR101C, strain arx1, active compounds read low 0.989 | locus YDR137W, strain rgp1, active compounds read low 1.05 | locus YDR150W, strain NUM1, active compounds read low 1.02 | locus YDR159W, strain sac3, active compounds read low 0.988 | locus YDR162C, strain NBP2, active compounds read low 1.02 | locus YDR195W, strain ref2 0.967 | locus YDR297W, strain sur2, active compounds read low 0.997 | locus YDR318W, strain mcm21, active compounds read low 0.996 | locus YDR334W, strain swr1, active compounds read low 1.01 | locus YDR335W, strain msn5, active compounds read low 0.995 | locus YDR388W, active compounds read low 0.996 | locus YDR392W, strain spt3, active compounds read low 0.814 | locus YDR502C, strain sam2, active compounds read low 0.997 | locus YEL003W, strain gim4, active compounds read low 0.999 | locus YEL037C, strain rad23, active compounds read low 0.998 | locus YEL061C, strain CIN8 (second series), active compounds read low 1.01 | locus YEL061C, strain CIN8, active compounds read low 1.01 | locus YER015W, strain faa2, active compounds read low 1 | locus YER016W, strain bim1, active compounds read low 0.998 | locus YER110C, active compounds read low 1 | locus YER111C, strain swi4, active compounds read low 0.992 | locus YER155C, strain BEM2 (second series), active compounds read low 0.998 | locus YER155C, strain BEM2, active compounds read low 1.02 | locus YER167W, strain BCK2, active compounds read low 1.01 | locus YFR010W, strain ubp6, active compounds read low 0.987 | locus YGL078C, strain dbp3, active compounds read low 0.99 | locus YGL086W, strain mad1, active compounds read low 0.996 | locus YGL167C, strain pmr1, active compounds read low 1 | locus YGL173C, strain kem1, active compounds read low 1 | locus YGL227W, strain vid30, active compounds read low 0.999 | locus YGL240W, strain doc1, active compounds read low 0.986 | locus YGL248W, strain PDE1, active compounds read low 1.01 | locus YGL253W, strain hxk2, active compounds read low 1 | locus YGR078C, strain PAC10, active compounds read low 1.02 | locus YGR135W, strain pre9, active compounds read low 0.999 | locus YGR229C, strain SMI1, active compounds read low 1.03 | locus YGR252W, strain gcn5, active compounds read low 0.941 | locus YHR013C, strain ard1, active compounds read low 0.946 | locus YHR027C, strain rpn1, active compounds read low 1.01 | locus YHR030C, strain SLT2, active compounds read low 1.02 | locus YHR079C, strain IRE1 (second series), active compounds read low 0.99 | locus YHR094C, strain hxt1, active compounds read low 0.995 | locus YHR129C, strain ARP1, active compounds read low 1.02 | locus YHR142W, strain chs7, active compounds read low 1 | locus YHR200W, strain rpn10, active compounds read low 0.995 | locus YIL066C, strain RNR3, active compounds read low 1.02 | locus YIL073C, strain SPO22, active compounds read low 0.954 | locus YIL125W, strain kgd1, active compounds read low 1 | locus YIR030C, strain dcg1, active compounds read low 0.995 | locus YJL092W, strain hpr5, active compounds read low 1 | locus YJL095W, strain BCK1 (second series), active compounds read low 0.997 | locus YJL095W, strain BCK1, active compounds read low 1.04 | locus YJL115W, strain asf1, active compounds read low 0.997 | locus YJL129C, strain trk1, active compounds read low 1.02 | locus YJL134W, strain LCB3, active compounds read low 1.02 | locus YJL154C, strain vps35, active compounds read low 1 | locus YJL164C, strain tpk1, active compounds read low 0.991 | locus YJL166W, strain qcr8, active compounds read low 0.992 | locus YJL168C, strain set2, active compounds read low 0.991 | locus YJL187C, strain SWE1 (second series), active compounds read low 1.01 | locus YJL187C, strain SWE1, active compounds read low 1.01
